# Assay results published in PubChem BioAssay (EPA / NIEHS).
# Records with an inconclusive call do not appear. Activity calls are given as the source filed them. How the source made its calls, unless noted: active means hit-call score of the fitted dose curve at least 0.9, where 1 is the maximum; inactive means score below 0.9.
# Experiments:
# [1] = ATG_NFI_CIS: Attagene CIS-FACTORIAL HepG2 Assay for human Nuclear Factor I (NFI) (AID 2282989); conditions: HepG2 cis-regulatory reporter, NFI response element transcription; actives raise or lower the signal
# Method in brief: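 Transient MRTU transfection of HepG2 → 24 h chemical dosing → total RNA, oligo(dT) RT → PCR, 6-FAM primer extension, HpaI cut → capillary electrophoresis. Endpoint fitted bidirectionally relative to DMSO.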
# [2] = ATG_NRF2_ARE_CIS: Attagene CIS-FACTORIAL HepG2 Assay for human Nuclear Factor Erythroid 2 Related Factor 2 (NFR2) response to Antioxidant Response Elements (ARE) (AID 2282992); conditions: HepG2 Attagene ARE/NRF2 reporter, transcription factor activity; actives raise or lower the signal;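 on AC50: reporter mRNA level measured by RT-PCR and capillary electrophoresis fluorescence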
# Method in brief: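 HepG2 cells transiently transfected with multiplexed cis-regulated reporter transcription units measure endogenous transcription factor activity. Reporter mRNA at 24 h is quantified by RT-PCR, fluorescent labelling and capillary electrophoresis, with bidirectional fitting relative to DMSO.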
# [3] = ATG_Oct_MLP_CIS: Attagene CIS-FACTORIAL HepG2 Assay for human Octamer-Binding Transcription Factor (Oct) (AID 2282993); conditions: HepG2 Attagene cis-factorial Oct reporter, mRNA; actives raise or lower the signal
# Method in brief: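 Transient MRTU transfection of HepG2 → 24 h compound treatment → RNA isolation, reverse transcription, PCR → 6-FAM primer extension, HpaI digest → capillary electrophoresis. Activity fitted both directions against DMSO.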
# [4] = target: Cellular tumor antigen p53 (Homo sapiens) (UniProt P04637); test: ATG_p53_CIS: Attagene CIS-FACTORIAL HepG2 Assay for human p53 Transcription Factor (AID 2282994); conditions: HepG2 p53 cis-element reporter, Attagene mRNA; actives raise or lower the signal
# Cellular tumor antigen p53 (Homo sapiens), sequence (P04637 whole entry, looked up): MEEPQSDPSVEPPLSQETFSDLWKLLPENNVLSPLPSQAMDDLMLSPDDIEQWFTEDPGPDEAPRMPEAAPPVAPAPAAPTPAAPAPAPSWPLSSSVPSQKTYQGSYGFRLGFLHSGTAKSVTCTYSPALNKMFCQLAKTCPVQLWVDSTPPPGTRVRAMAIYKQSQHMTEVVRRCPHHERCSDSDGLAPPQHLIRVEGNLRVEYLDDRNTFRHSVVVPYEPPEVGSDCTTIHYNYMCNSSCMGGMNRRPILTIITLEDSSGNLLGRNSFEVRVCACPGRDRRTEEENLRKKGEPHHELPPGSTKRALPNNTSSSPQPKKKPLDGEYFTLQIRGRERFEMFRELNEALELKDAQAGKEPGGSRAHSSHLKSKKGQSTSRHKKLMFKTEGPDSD
# Method in brief: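 HepG2 cells transiently transfected with multiplexed cis-regulated reporter transcription units read endogenous TF activity. After 24 h compound exposure, reporter mRNA was quantified by RT-PCR, fluorescent labelling, HpaI digestion and capillary electrophoresis; bidirectional fits versus DMSO baseline.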
# [5] = target: human Peroxisome Proliferator-activated Receptor alpha (PPARa), PPARA (gene 5465) (UniProt Q07869); test: ATG_PPARa_TRANS: Attagene TRANS-FACTORIAL HepG2 Assay for human Peroxisome Proliferator-activated Receptor alpha (PPARa) (AID 2283001; active means hit-call score of the fitted dose curve at least 0.9, where 1 is the maximum)
# human Peroxisome Proliferator-activated Receptor alpha (PPARa), PPARA (gene 5465), sequence (Q07869 whole entry, looked up, the tested form may be a part): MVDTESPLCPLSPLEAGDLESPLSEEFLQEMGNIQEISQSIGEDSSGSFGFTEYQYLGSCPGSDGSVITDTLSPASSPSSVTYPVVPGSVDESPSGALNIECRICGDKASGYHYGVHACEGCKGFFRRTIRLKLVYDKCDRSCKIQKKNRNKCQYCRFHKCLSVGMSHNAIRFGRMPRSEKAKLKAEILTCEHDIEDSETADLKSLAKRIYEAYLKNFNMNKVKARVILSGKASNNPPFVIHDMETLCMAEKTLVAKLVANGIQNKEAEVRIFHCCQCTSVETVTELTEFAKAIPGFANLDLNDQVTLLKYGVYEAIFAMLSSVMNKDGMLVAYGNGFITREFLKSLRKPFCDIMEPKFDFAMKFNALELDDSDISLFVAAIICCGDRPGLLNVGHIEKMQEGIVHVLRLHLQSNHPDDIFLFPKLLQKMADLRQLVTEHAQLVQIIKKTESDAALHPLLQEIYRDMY
# Method in brief: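 Read-out is fluorescence of reporter cDNA fragments resolved by capillary electrophoresis after RT-PCR. Human HepG2 liver cells carried transfected PPARa-Gal4 chimera and GAL4-UAS reporter units, treated 24 h; activity scored as increase over DMSO.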
# [6] = target: Peroxisome proliferator-activated receptor gamma (Homo sapiens) (UniProt P37231); test: ATG_PPARg_TRANS: Attagene TRANS-FACTORIAL HepG2 Assay for human Peroxisome Proliferator-activated Receptor-gamma (PPARg) (AID 2283007; active means hit-call score of the fitted dose curve at least 0.9, where 1 is the maximum)
# Peroxisome proliferator-activated receptor gamma (Homo sapiens), sequence (P37231 whole entry, looked up, the tested form may be a part): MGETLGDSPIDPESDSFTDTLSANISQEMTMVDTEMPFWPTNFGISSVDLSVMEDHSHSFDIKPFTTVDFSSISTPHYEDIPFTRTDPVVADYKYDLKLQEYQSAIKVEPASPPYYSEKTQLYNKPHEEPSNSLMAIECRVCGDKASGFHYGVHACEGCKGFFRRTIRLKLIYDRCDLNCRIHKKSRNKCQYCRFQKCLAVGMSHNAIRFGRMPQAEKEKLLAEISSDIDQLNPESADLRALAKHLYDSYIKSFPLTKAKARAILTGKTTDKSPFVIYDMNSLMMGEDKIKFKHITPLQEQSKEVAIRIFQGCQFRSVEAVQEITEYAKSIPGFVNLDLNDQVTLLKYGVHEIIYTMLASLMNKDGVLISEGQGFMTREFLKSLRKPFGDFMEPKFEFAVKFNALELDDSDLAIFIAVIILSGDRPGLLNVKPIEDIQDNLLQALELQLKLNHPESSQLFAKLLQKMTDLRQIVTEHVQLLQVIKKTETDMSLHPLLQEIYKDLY
# Method in brief: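 HepG2 cells are transiently transfected with GAL4-UAS reporter units driven by chimeric NR-Gal4 fusions and dosed for 24 h. Reporter mRNA is quantified by RT-PCR, 6-FAM labelling, HpaI digestion and capillary electrophoresis. Induction is scored against DMSO.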
# [7] = target: Nuclear receptor subfamily 1 group I member 2 (Homo sapiens) (UniProt O75469); test: ATG_PXR_TRANS: Attagene TRANS-FACTORIAL HepG2 Assay for human Pregnane X Receptor (PXR) (AID 2283008; active means hit-call score of the fitted dose curve at least 0.9, where 1 is the maximum)
# Nuclear receptor subfamily 1 group I member 2 (Homo sapiens), sequence (O75469 whole entry, looked up, the tested form may be a part): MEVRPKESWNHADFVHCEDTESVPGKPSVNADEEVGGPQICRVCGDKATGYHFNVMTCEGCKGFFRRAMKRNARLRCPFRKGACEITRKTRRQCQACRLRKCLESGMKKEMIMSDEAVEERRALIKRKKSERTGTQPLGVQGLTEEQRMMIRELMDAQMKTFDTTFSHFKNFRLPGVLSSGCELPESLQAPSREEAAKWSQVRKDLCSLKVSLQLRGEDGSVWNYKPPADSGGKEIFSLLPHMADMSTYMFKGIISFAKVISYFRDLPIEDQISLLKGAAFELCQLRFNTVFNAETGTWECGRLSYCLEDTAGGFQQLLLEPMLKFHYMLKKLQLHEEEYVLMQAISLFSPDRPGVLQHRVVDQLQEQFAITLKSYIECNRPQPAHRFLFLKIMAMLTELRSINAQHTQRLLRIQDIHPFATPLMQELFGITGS
# Method in brief: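 HepG2 cells transiently transfected with multiple reporter units, here a PXR-GAL4 chimera driving a GAL4-UAS reporter; 24 h compound exposure. Reporter mRNA measured by RT-PCR, FAM labelling and capillary electrophoresis; gain of signal fitted against DMSO baseline.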
# [8] = target: human RAR-related Orphan Receptor beta (RORb), RORB (gene 6096) (UniProt Q92753); test: ATG_RORb_TRANS: Attagene TRANS-FACTORIAL HepG2 Assay for human RAR-related Orphan Receptor beta (RORb) (AID 2283010; active means hit-call score of the fitted dose curve at least 0.9, where 1 is the maximum)
# human RAR-related Orphan Receptor beta (RORb), RORB (gene 6096), sequence (Q92753 whole entry, looked up, the tested form may be a part): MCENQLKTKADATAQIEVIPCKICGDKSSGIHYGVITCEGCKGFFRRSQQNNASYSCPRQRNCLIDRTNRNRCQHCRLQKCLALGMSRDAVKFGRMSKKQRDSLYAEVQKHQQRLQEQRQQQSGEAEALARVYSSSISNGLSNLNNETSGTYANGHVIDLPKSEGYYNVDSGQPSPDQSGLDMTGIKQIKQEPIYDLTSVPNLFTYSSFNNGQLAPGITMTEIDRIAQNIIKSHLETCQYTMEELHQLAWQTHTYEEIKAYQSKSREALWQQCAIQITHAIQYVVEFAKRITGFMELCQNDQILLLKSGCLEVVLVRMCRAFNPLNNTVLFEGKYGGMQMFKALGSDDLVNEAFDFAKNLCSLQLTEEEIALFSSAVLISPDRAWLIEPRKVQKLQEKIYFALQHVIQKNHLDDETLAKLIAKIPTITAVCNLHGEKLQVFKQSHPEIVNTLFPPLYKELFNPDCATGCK
# Method in brief: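 Readout is reporter-gene mRNA induction, detected as fluorescence after RT-PCR and capillary electrophoresis, fitted for gain of signal against DMSO controls. Transiently transfected HepG2 liver cells carrying GAL4-UAS reporter constructs were treated for 24 hours.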
# [9] = ATG_NF_kB_CIS: Attagene CIS-FACTORIAL HepG2 Assay for human Nuclear Factor Kappa B (NF-kB) (AID 2282991); conditions: HepG2 Attagene cis-factorial NF-kB reporter mRNA; actives raise or lower the signal
# Method in brief: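 HepG2 cells transfected with cis-promoter-driven reporter units, so endogenous transcription factor activity is measured. Reporter mRNA quantified 24 h after dosing by RT-PCR and capillary electrophoresis, with bidirectional fitting against DMSO.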
# [10] = target: Myc proto-oncogene protein (Homo sapiens) (UniProt P01106); test: ATG_Myc_CIS: Attagene CIS-FACTORIAL HepG2 Assay for human Myelocytomatosis (Myc) Proto-Oncogene Transcription Factor (AID 2282990); conditions: HepG2, Attagene cis-reporter transcription factor activity; actives raise or lower the signal
# Myc proto-oncogene protein (Homo sapiens), sequence (P01106 whole entry, looked up): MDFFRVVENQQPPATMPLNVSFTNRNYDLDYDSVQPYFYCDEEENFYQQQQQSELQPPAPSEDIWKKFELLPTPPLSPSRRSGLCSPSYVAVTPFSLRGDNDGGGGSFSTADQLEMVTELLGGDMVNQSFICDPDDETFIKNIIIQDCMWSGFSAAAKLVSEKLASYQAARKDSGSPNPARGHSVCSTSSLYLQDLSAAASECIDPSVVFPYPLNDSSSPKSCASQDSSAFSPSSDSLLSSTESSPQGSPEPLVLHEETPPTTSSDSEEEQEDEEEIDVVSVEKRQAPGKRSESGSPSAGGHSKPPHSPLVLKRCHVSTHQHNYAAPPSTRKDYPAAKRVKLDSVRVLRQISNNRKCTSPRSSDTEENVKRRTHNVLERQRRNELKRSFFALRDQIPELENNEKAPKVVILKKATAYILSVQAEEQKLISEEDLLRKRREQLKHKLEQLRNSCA
# Method in brief: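 HepG2, transient MRTU transfection (cis promoters, endogenous TFs); 24 h dosing; TriZol RNA → oligo(dT) RT → PCR → 6-FAM primer extension → HpaI cut → CE. Bidirectional fit vs DMSO.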
# [11] = BSK_3C_TissueFactor: BioMAP Diversity Plus: 3C Assay for Tissue Factor Biomarker Activity (AID 2282997); conditions: BioMAP 3C HUVEC, tissue factor biomarker readout; actives raise or lower the signal
# Method in brief: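 Dosing of human umbilical vein endothelial cells preceded a 24 h incubation. Tissue Factor was then read by ELISA, with increases and decreases both scored relative to DMSO controls.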
# [12] = BSK_3C_uPAR: BioMAP Diversity Plus: 3C Assay for Urokinase-type plasminogen activator receptor (uPAR) Biomarker Activity (AID 2282998); conditions: BioMAP 3C HUVEC, uPAR biomarker ELISA; actives raise or lower the signal
# Method in brief: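 ELISA readout of uPAR on human vascular endothelium (umbilical vein primary cells), taken 24 h after chemical dosing. Increases and decreases are both fitted relative to DMSO vehicle.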
# [13] = BSK_3C_VCAM1: BioMAP Diversity Plus: 3C Assay for Vascular cell adhesion molecule 1 (VCAM1) Biomarker Activity (AID 2282999); conditions: BioMAP 3C HUVEC, VCAM1 ELISA, cytokine-stimulated; actives raise or lower the signal
# Method in brief: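 Endothelial cells from human umbilical vein are treated with test chemical. At 24 h, VCAM-1 is measured by ELISA, and responses in either direction are fitted relative to DMSO.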
# [14] = BSK_4H_Eotaxin3: BioMAP Diversity Plus: 4H Assay for Eotaxin 3 Biomarker Activity (AID 2283000); conditions: primary human endothelial cells (HUVEC); actives raise or lower the signal
# Method in brief: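 Human umbilical vein endothelial cells (BSK_4H system) dosed with test chemical; Eotaxin-3 (CCL26) measured by ELISA 24 h after dosing. Bidirectional curve fitting relative to DMSO negative control as baseline.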
# [15] = target: human Peroxisome Proliferator-activated Receptor delta (PPARd), PPARD (gene 5467) (UniProt Q03181); test: ATG_PPARd_TRANS: Attagene TRANS-FACTORIAL HepG2 Assay for human Peroxisome Proliferator-activated Receptor delta (PPARd) (AID 2283002; active means hit-call score of the fitted dose curve at least 0.9, where 1 is the maximum)
# human Peroxisome Proliferator-activated Receptor delta (PPARd), PPARD (gene 5467), sequence (Q03181 whole entry, looked up, the tested form may be a part): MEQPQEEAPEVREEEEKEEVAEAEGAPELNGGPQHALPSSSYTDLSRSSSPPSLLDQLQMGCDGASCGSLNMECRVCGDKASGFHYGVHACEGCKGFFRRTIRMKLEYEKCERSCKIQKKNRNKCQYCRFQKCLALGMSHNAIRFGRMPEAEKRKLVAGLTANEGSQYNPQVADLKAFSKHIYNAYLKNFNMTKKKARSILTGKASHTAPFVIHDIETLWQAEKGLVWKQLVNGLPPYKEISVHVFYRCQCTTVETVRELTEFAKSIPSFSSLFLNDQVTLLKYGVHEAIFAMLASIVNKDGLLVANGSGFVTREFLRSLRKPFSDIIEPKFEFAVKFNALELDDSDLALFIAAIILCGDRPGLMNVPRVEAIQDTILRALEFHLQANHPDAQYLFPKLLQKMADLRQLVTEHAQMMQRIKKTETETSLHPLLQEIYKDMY
# Method in brief: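 Transient HepG2 transfection (multiple GAL4-UAS RTUs, chimeric receptor-Gal4); 24 h dosing; total RNA → oligo(dT) RT → PCR → 6-FAM primer extension → HpaI cut → CE. Positive direction vs DMSO.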
# [16] = read-out: Intercellular Adhesion Molecule 1 (ICAM1), ICAM1 (gene 3383); test: BSK_3C_ICAM1: BioMAP Diversity Plus: 3C Assay for Intercellular Adhesion Molecule 1 (ICAM1) Biomarker Activity (AID 2283003); conditions: primary human endothelial cells (HUVEC); actives raise or lower the signal
# Method in brief: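 ICAM-1 levels measured by ELISA after HUVEC cultures in the 3C system had been dosed for 24 h. Gain or loss of signal relative to DMSO was fitted in both directions.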
# [17] = target: Retinoic acid receptor alpha (Homo sapiens) (UniProt P10276); test: ATG_RARa_TRANS: Attagene TRANS-FACTORIAL HepG2 Assay for human Retinoic Acid Receptor alpha (RARa) (AID 2283005; active means hit-call score of the fitted dose curve at least 0.9, where 1 is the maximum)
# Retinoic acid receptor alpha (Homo sapiens), sequence (P10276 whole entry, looked up, the tested form may be a part): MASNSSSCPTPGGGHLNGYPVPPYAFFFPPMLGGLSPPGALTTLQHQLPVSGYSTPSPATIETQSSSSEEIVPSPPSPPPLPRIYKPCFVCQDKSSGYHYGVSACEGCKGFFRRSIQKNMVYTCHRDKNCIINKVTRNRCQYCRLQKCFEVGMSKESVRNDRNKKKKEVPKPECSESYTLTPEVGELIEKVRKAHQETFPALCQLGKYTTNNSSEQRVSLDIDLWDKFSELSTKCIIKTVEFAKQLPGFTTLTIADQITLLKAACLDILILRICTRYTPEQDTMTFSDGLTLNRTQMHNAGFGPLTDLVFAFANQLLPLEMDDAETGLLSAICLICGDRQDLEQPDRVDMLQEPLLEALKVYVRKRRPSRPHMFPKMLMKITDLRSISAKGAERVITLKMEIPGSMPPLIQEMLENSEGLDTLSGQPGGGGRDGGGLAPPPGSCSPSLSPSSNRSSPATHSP
# Method in brief: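 Reporter transcripts, measured by RT-PCR with fluorescent labeling and capillary electrophoresis after 24 h dosing, reflect activity of an exogenous human RARa–GAL4 fusion in transiently transfected HepG2. Fitted for increase relative to DMSO.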
# [18] = BSK_3C_Proliferation: Cell Proliferation Assessment in the BioMAP Diversity Plus: 3C Assay (AID 2283006); conditions: primary human endothelial cells (HUVEC);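 further: potency may reflect either rise or fall in cell number versus DMSO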
# Method in brief: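 Read-out is total protein by SRB absorbance at 560 nm, taken as a proxy for relative cell number. Primary human umbilical vein endothelium cultured below confluence was dosed for 48 h, TCA-fixed and SRB-stained; curves were fitted bidirectionally versus DMSO.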
# [19] = target: human Retinoic Acid Receptor gamma (RARg), RARG (gene 5916) (UniProt P13631); test: ATG_RARg_TRANS: Attagene TRANS-FACTORIAL HepG2 Assay for human Retinoic Acid Receptor gamma (RARg) (AID 2283009; active means hit-call score of the fitted dose curve at least 0.9, where 1 is the maximum)
# human Retinoic Acid Receptor gamma (RARg), RARG (gene 5916), sequence (P13631 whole entry, looked up): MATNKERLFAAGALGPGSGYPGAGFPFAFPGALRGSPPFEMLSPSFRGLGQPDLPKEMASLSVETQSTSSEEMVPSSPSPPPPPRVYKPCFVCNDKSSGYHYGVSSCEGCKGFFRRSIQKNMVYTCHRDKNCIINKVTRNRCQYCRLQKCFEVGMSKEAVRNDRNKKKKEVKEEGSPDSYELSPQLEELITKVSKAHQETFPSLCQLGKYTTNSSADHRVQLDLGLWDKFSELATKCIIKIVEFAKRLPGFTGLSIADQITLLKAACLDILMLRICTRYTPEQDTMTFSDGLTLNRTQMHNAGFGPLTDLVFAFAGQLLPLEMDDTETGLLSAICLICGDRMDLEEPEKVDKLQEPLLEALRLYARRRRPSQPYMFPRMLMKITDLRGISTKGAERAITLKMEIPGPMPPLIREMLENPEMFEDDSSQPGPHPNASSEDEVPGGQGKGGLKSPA
# Method in brief: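 Transient transfection of HepG2 with multi-reporter constructs, then 24 h chemical treatment. Total RNA isolated, reverse-transcribed, PCR-amplified, fluorescently labelled and resolved by capillary electrophoresis; activity scored as mRNA induction versus DMSO.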
# [20] = target: human Retinoic Acid Receptor beta (RARb), RARB (gene 5915) (UniProt P10826); test: ATG_RARb_TRANS: Attagene TRANS-FACTORIAL HepG2 Assay for human Retinoic Acid Receptor beta (AID 2283004; active means hit-call score of the fitted dose curve at least 0.9, where 1 is the maximum)
# human Retinoic Acid Receptor beta (RARb), RARB (gene 5915), sequence (P10826 whole entry, looked up, the tested form may be a part): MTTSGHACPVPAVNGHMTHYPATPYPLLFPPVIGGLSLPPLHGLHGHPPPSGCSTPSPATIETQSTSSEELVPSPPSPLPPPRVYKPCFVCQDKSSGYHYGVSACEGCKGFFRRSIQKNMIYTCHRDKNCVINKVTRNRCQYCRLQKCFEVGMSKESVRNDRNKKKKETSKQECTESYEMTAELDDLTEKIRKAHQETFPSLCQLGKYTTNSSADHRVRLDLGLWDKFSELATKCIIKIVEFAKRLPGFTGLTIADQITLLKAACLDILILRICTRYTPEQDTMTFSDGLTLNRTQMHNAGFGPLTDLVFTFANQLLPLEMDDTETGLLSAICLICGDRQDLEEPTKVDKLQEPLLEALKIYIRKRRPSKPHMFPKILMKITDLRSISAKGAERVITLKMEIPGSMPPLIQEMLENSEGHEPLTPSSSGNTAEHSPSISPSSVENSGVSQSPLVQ
# Method in brief: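 Induction of reporter mRNA from a chimeric RARb-Gal4 construct was measured by RT-PCR, FAM labelling, HpaI digestion and capillary electrophoresis. Measurements followed 24 h compound treatment of transiently transfected human HepG2 liver cells, with DMSO as baseline.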
structure (smiles),measurement,setting,value
Cc1ccc(N/N=c2\c(=O)cc/c(=N/Nc3ccc(S(=O)(=O)O)cc3)c2=O)c(C)c1,outcome,[1],inactive
same,outcome,[2],inactive
same,outcome,[3],inactive
same,outcome,[4],inactive
same,outcome,[5],inactive
same,outcome,[6],inactive
same,outcome,[7],inactive
same,outcome,[8],inactive
C=C(C)[C@@H]1CCC2=CCC[C@@H](C)[C@]2(C)C1,outcome,[1],inactive
same,outcome,[9],inactive
same,AC50,[2],87.3 µM (active)
same,outcome,[3],inactive
same,outcome,[4],inactive
same,outcome,[6],inactive
same,AC50,[7],2.72 µM (active)
c1ccc(-c2ccccn2)nc1,outcome,[1],inactive
same,outcome,[10],inactive
same,outcome,[3],inactive
same,outcome,[11],inactive
same,outcome,[12],inactive
same,outcome,[13],inactive
same,AC50,[14],20 µM (active)
same,outcome,[5],inactive
same,outcome,[15],inactive
same,outcome,[16],inactive
same,outcome,[17],inactive
same,AC50,[18],29 µM (active)
same,outcome,[6],inactive
same,outcome,[7],inactive
same,outcome,[19],inactive
ON(Cc1ccccc1)Cc1ccccc1,outcome,[1],inactive
same,outcome,[9],inactive
same,outcome,[2],inactive
same,outcome,[4],inactive
same,outcome,[15],inactive
same,AC50,[7],17.2 µM (active)
same,outcome,[19],inactive
O=c1[nH]c(=O)c2[nH]c(=O)[nH]c2[nH]1,outcome,[1],inactive
same,outcome,[9],inactive
same,outcome,[2],inactive
same,outcome,[3],inactive
same,outcome,[4],inactive
same,outcome,[5],inactive
same,outcome,[15],inactive
same,outcome,[20],inactive
same,outcome,[8],inactive
CC(=O)OC(C)C,outcome,[1],inactive
same,outcome,[2],inactive
same,outcome,[3],inactive
same,outcome,[15],inactive
same,outcome,[17],inactive
same,outcome,[6],inactive
same,outcome,[7],inactive
same,outcome,[19],inactive
CC(=O)Oc1ccc(C(C)=O)cc1,outcome,[1],inactive
same,outcome,[2],inactive
same,outcome,[3],inactive
same,outcome,[4],inactive
same,outcome,[5],inactive
same,outcome,[19],inactive
same,outcome,[8],inactive
CC1(C)[C@H]2CC[C@]1(C)C(=O)C2,outcome,[1],inactive
same,outcome,[9],inactive
same,outcome,[2],inactive
same,outcome,[3],inactive
same,outcome,[4],inactive
same,outcome,[20],inactive
same,outcome,[7],inactive
same,outcome,[19],inactive
OCCN(CCO)c1ccccc1,outcome,[1],inactive
same,outcome,[9],inactive
same,outcome,[2],inactive
same,outcome,[3],inactive
same,outcome,[4],inactive
same,outcome,[5],inactive
same,outcome,[17],inactive
same,outcome,[6],inactive
same,outcome,[7],inactive
